Cycloheximide cs – affects cycloheximide protein synthesis inhibition readout, counter-screen. cell reporter, cycloheximide protein synthesis inhibition counterscreen. max response, %. 300,000 tested, 12% active. AID 2314; in the data active means max response mostly above about 13%, no sharp cut-off; inactive means mostly below about 14%; further: read at 38.3 µM for the half of the compounds with a filed dose; 0% is about no effect
MARV entry inh – Marburg virus entry inhibition; Marburg virus pseudotyped entry inhibition, cell reporter; Potency, µM (top dose mostly 37.8 µM), for inactives: at the highest dose activity change, negative = inhibition, hits mostly inhibitors; 300,000 tested, 1.8% active; calls by dose curve; tested in HEK293 cells; further: potency means the concentration at half of the fitted maximal effect; on the % scale 0 is the no-effect control and ±100 the full control effect
FMDV inh – foot and mouth disease virus antiviral activity; FMDV antiviral cell-based qHTS; Potency, µM (doses to about 57.9 µM), for inactives: at the highest dose activity change, negative = inhibition, actives largely listed as inhibitors; 410,000 tested, 1.2% active; calls by dose curve; tested in HEK293T cells; further: read-out not given here; potency means the concentration at half of the fitted maximal effect; on the % scale 0 is the no-effect control and ±100 the full control effect; nearly all actives have a fitted effect of over 45% in size
Shiga toxin inh – Shiga toxin inhibition; Vero cells, Shiga toxin protein synthesis inhibition reporter; inhibition, % at 38.7 µM; 290,000 tested, 9.2% active; AID 2315; in the data active means inhibition mostly above about 28%, no sharp cut-off; inactive means mostly below about 43%; further: 0% is about no effect
LASV entry inh – blocks Lassa virus binding to or entry into cells | Lassa virus pseudotype entry inhibition, cell reporter | Potency, µM (top dose mostly 37.9 µM), for inactives: at the top dose activity change, negative = inhibition, actives largely listed as inhibitors | 300,000 tested, 1.2% active; calls by dose curve; tested in HEK293 cells; further: potency means the concentration at half of the fitted maximal effect; on the % scale 0 is the no-effect control and ±100 the full control effect; nearly all actives have a fitted effect of over 50% in size
HCV inh – inhibitors of hepatitis C virus infection | Huh7.5.1 HCVcc-Cre infection, luciferase reporter, 44 h | AID 651820 | Potency, µM (series often up to 41.8 µM), for inactives: top-dose activity change, negative = inhibition, hits mostly inhibitors | 340,000 tested, 3.4% active; active means well fitted inhibition curve with a large enough effect; inconclusive means small, poorly fitted or top-dose-only effect, or another doubt; inactive means no such curve, though single readings can be large or run the other way; further: potency means the concentration at half of the fitted maximal effect; on the % scale 0 is the no-effect control and ±100 the full control effect
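Whole-lifecycle infectious HCVcc-Cre system; cells 1,000/well, compound then virus (~0.5 moi) added 4 h after plating, 44 h culture. Luciferase read 15 sec following 15 min substrate incubation, room temp.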
* = called active by the depositor; ? = inconclusive; . = no result given; + = active, no number; [ ] = dose if it differs, or a comment. Hits are enriched below; roughly 13% of the tested compounds scored in any of these assays.

SMILES	Cycloheximide cs	MARV entry inh	FMDV inh	Shiga toxin inh	LASV entry inh	HCV inh
COc1ccccc1CN1CC(C(=O)NCc2c(F)ccc(C)c2F)CCC1=O (centres undefined)	47*	.	32%	82*	.	-18%
CS(=O)(=O)c1cccc(C(=O)Nc2ccc(S(=O)(=O)N3CCCCC3)cc2)c1	.	4%	-14%	.	1%	4.5µM*
CCc1nnc(N/N=C/c2cc(Br)c(O)cc2O)n1N	13*	?	1%	24*	?	-9%
CSc1ccccc1C(=O)N1CCN(c2cccc(Cl)c2)CC1	-7	?	-18%	-10	5.6µM*	?
O=C(Nc1nccs1)c1cc(-c2ccncc2)nc2ccccc12	11	?	-27%	2	-2%	-23%
Cc1ccccc1-c1cc(C(=O)Nc2sc(C)c(C)c2C(N)=O)c2ccccc2n1	-4	?	?	-16	16µM*	4.5µM*
COc1cc(NC(C)C(=O)N2CC(C)OC(C)C2)cc(OC)c1 (centres undefined)	-4	9%	2%	-21	18%	?
C/C(CC(=O)NC12CC3CC(CC(C3)C1)C2)=N\NC(=O)c1ccc(F)cc1	13	-19%[46.1 µM]	-9%	34	-29%	0%
CCSc1nsc(NC(=O)Nc2ccccc2F)n1	33*	?	-2%	30*	?	?
CC(C)(C)C(=O)NN=C1CCC(c2ccccc2)CC1 (centres undefined)	19*	.	-8%	24	.	3%
COc1cc(SC)ccc1C(=O)OCC(=O)NCC(C)C	25*	14%[46.1 µM]	36%	32	10%	12%
Cc1cccc(N2CCc3c2nc2ccc(Br)cc2c3N)c1	16*	?	.	43	10%	10µM*
COc1ccc(CNc2nc3ccccc3n2CCN2CCCCC2)c(OC)c1	10	?	-1%	24	-23%	-14%
O=C(NCCN1CCOCC1)c1cccc(S(=O)(=O)Nc2ccc(Br)cc2)c1	.	.	30%	.	.	-1%
CCN(c1ccccc1)S(=O)(=O)c1ccc(C(=O)NC2CCN(Cc3ccccc3)CC2)cc1	.	0.71µM*	?	.	?	?
CC1(C)Cc2c(cnn2-c2cccc(F)c2)C(NC(=O)CCN2CCCC2=O)C1 (centres undefined)	11	24%	2%	11	?	4%
CCOC(=O)C1CCCN(C(=O)COc2ccc(C(C)(C)C)cc2)CC1 (centres undefined)	.	.	-7%	.	.	.
COc1ccc(-c2cc3ccccc3n2CC(O)CN2CCCCC2)cc1 (centres undefined)	-1	.	-33%	-12	.	-8%
CCN(CC)C(=O)Oc1ccc2cc(Br)ccc2c1	28*	?	8%	123*	2%	2%
COc1ccc(NC(=O)/C=C/c2cccc(Br)c2)cn1	27*	?	-26%	55*	?	?
O=C(Cc1ccc(-n2c(=O)c3sccc3n(CC(=O)Nc3ccccc3F)c2=O)cc1)NCc1ccco1	-3	.	10%	20	.	19%
CCCCNC(=O)c1nc(C2CCN(S(=O)(=O)c3ccccc3)CC2)oc1-c1cccc(C(F)(F)F)c1	.	.	-7%	.	.	.
COc1ccc(Nc2nc(-c3sc(NC(C)=O)nc3C)cs2)cc1	-1	-2%	.	1	.	.
Cc1ccc(CC2C(=O)N(CC(=O)O)C(=O)C2C)cc1 (centres undefined)	-1	0%	3%	13	-4%	2%
CCOC(=O)CNC(=O)c1sc(NC(=O)/C=C/c2ccccc2)nc1C	-7	.	2%	-4	.	-15%
SMILES	Cycloheximide cs	MARV entry inh	FMDV inh	Shiga toxin inh	LASV entry inh	HCV inh
CCCCNC(=O)CS(=O)Cc1nc(-c2cccs2)oc1C (centres undefined)	-7	.	0%	-22	.	11%
COc1ncccc1-c1nnn(-c2ccccc2Br)n1	.	.	37%	.	.	-22%
COc1ccc(-n2c(O)c(/C(C)=N/N3CCCCCC3)c(=O)[nH]c2=O)cc1	-1	?	13%	7	2.2µM*	7%
CC1Sc2n(c3ccccc3[n+]2C)N=C1c1ccccc1 (centres undefined)	-8	?	?	-14	?	-17%
Cc1ccccc1C(=O)NNC(=S)NC(=O)c1cccnc1	-1	4%	-20%	16	-4%	4%
Cc1cc(C(=O)N2CCN(c3ccccc3)CC2)c(C)o1	3	-2%	21%	6	43%	4%
Cc1c(Cl)cccc1NC(=O)CNC(=O)CCS(=O)(=O)c1ccc(F)cc1	.	.	-5%	.	.	-1%
Cc1ccc2nc(Nc3nc(CSc4nnnn4-c4ccccc4)cc(=O)[nH]3)nc(C)c2c1	-3	0%	-9%	-9	-2%	?
CSCC[C@@H](C(=O)NCc1cccs1)N1Cc2ccccc2C1=O	-5	.	12%	-22	.	0%
CN(C)c1cccc2c1C(=O)c1ccccc1C2=O	13*	1%	-19%	27	?	?
Cc1cc(C)c(Cn2c(C)c(CNCc3ccccc3C)c(C(=O)O)c2C)c(C)c1	.	-21%[46.1 µM]	-1%	.	0%[46.1 µM]	.
O=C(NCCC(=O)N1CCC2(CC1)NCCc1[nH]cnc12)c1cccc(C(F)(F)F)c1	-3	.	-10%	-2	.	5%
O=C(NCc1ccccn1)Nc1cccc(Cl)c1Cl	59*	.	45%	35	.	-23%
COCCn1ccc2c(OCC(=O)NCc3ccc(F)cc3)cccc2c1=O	.	.	-20%	.	?	.
O=C(CN1C(=O)c2ccccc2S1(=O)=O)c1ccc(Cl)cc1Cl	.	0.28µM*	2µM*	.	0.56µM*	18%
O=C(NCc1cccs1)C1CC(c2ccc(F)cc2)=NO1 (centres undefined)	28*	8%[46.1 µM]	69%	49*	-9%	13%
COc1ccc(N2Cc3ccccc3C2=NC(=O)c2cncc(Br)c2)cc1	40*	-6%	45%	71*	25%	3%
Cc1ccc(/C=N/N2CCN(c3ccccn3)CC2)cc1	47*	16%[46.1 µM]	23%	64*	?	4%
COc1ccccc1NC(=O)Cn1nnc(C(=O)Nc2ccccc2)c1N	11	17%	6%	12	?	-19%
CC(Cc1ccccc1)[n+]1cc(/N=C(\[O-])Nc2ccccc2)on1 (centres undefined)	17*	22%	6%	28	23%	-3%
CCc1nc2ccc(C(=O)Nc3nnc(C)s3)cc2nc1CC	12*	19%[46.1 µM]	21%	16	12%	?
O=[N+]([O-])c1cccc(C2=N[C@@H](Cc3ccccc3)CO2)c1	53*	.	.	+	.	.
O=C(COc1ccccc1[N+](=O)[O-])Nc1cccnc1	31*	11%	47%	90*	?	-1%
Cc1ccc2nc(SCC(=O)N3CCCCCC3)nc(=O)n2c1	.	6%[46.1 µM]	-9%	.	12%	4%
COc1ccccc1N1CCN(CCn2c(=O)[nH]c3c([nH]c4ccccc43)c2=O)CC1	.	.	-16%	.	.	.
O=C(NCc1ccccn1)Nc1ccccc1	43*	?	47%	82*	1%[46.1 µM]	11%
O=C(Cn1cc(C(F)(F)F)cc(Cl)c1=O)NCc1ccc(Cl)cc1	11	3%[46.1 µM]	20%	22	0%	17%
